Measured values as given in PubChem BioAssay (NCI).
About 79,000 compounds went through this panel and 15% of them were active in at least one assay; those are over-represented in the sample as a whole. Activity calls are given as the source filed them. No stated cut-off is given here; in the data, active means growth inhibition above about 70%; inactive means the rest.

Columns and labels:
[1] = NCI Yeast Anticancer Drug Screen. Data for the rad52 strain (AID 147);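 further: 0% = growth of vehicle-treated control cultures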; conditions: S. cerevisiae rad52 mutant growth inhibition, stronger effect = higher value
Method in brief: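 Screen used a yeast mutant impaired in DNA repair. After compound exposure, growth was measured. Values reflect inhibition compared with vehicle-treated cells.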

[2] = NCI Yeast Anticancer Drug Screen. Data for the wt1 strain (AID 149);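 further: 0% = growth of vehicle-treated wt1 cultures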; conditions: S. cerevisiae wt1 strain (SPY 50644) growth inhibition, stronger effect = higher value
Method in brief: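 Each compound is tested on wt1 yeast and the loss of growth versus vehicle gives the inhibition value.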

[3] = NCI Yeast Anticancer Drug Screen. Data for the rad50EPP+ strain (AID 151);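 further: 0% = growth of vehicle-treated control cultures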; conditions: S. cerevisiae rad50 mutant strain, stronger effect = higher value
Method in brief: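 Exposing the rad50EPP+ strain to each compound, growth was compared with vehicle-only cultures to give inhibition.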

[4] = NCI Yeast Anticancer Drug Screen. Data for the mgt1 strain (AID 153); conditions: S. cerevisiae mgt1 mutant growth inhibition, stronger effect = higher value
Method in brief: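 Genetically defined yeast (mgt1) treated with compound; inhibition of growth expressed against vehicle-treated controls.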

[5] = NCI Yeast Anticancer Drug Screen. Data for the rad50 strain (AID 155);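 further: 0% = growth of vehicle-only cultures of the same strain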; conditions: S. cerevisiae rad50 strain growth inhibition, stronger effect = higher value
Method in brief: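 Vehicle-treated cultures provide the reference for the growth inhibition reported for compound-exposed, repair-deficient yeast.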

[6] = NCI Yeast Anticancer Drug Screen. Data for the mec2-1 strain (AID 157); conditions: S. cerevisiae mec2-1 strain, stronger effect = higher value
Method in brief: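 Readout is yeast growth inhibition, normalised to vehicle-treated controls, in the mec2-1 strain exposed to compound.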

[7] = NCI Yeast Anticancer Drug Screen. Data for the rad14 strain (AID 159);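 further: 0% = growth of vehicle-treated control cultures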; conditions: S. cerevisiae rad14 strain growth inhibition, stronger effect = higher value
Method in brief: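 Inhibition of growth is reported for a repair-deficient yeast mutant following compound treatment, calculated relative to cultures that received vehicle.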

[8] = NCI Yeast Anticancer Drug Screen. Data for the sgs1 mgt1 strain (AID 161);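 further: 0% = growth of cultures given vehicle only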; conditions: S. cerevisiae sgs1 mgt1 strain, stronger effect = higher value
Method in brief: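 Compounds are added to genetically altered yeast, and growth is compared with cultures given vehicle alone to give percent inhibition.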

[9] = NCI Yeast Anticancer Drug Screen. Data for the CLN2oe strain (AID 163);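 further: 0% = growth of vehicle-only control cultures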; conditions: S. cerevisiae CLN2oe strain, stronger effect = higher value
Method in brief: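 Values reflect how much compound exposure reduced yeast growth, referenced to vehicle-exposed cells. Assay organism is a strain with a defined genetic change affecting cell-cycle control.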

[10] = NCI Yeast Anticancer Drug Screen. Data for the cln2 rad14 strain (AID 165);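 further: 0% = growth equal to vehicle treated cultures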; conditions: S. cerevisiae cln2 rad14 strain, stronger effect = higher value
Method in brief: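 Relative to vehicle controls, growth inhibition of compound-treated cln2 rad14 yeast was recorded.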

[11] = NCI Yeast Anticancer Drug Screen. Data for the bub3 strain (AID 167); conditions: S. cerevisiae bub3 mutant strain, stronger effect = higher value
Method in brief: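 Mutant yeast screening strain plus compound; vehicle-treated cultures serve as the 0% inhibition reference.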

[12] = NCI Yeast Anticancer Drug Screen. Data for the wt2 strain (AID 169); conditions: S. cerevisiae wt2 strain growth inhibition, stronger effect = higher value
Method in brief: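 Values express reduction in yeast growth under compound treatment, referenced to vehicle-treated cells.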

[13] = NCI Yeast Anticancer Drug Screen. Data for the mlh1 strain (AID 171);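 further: 0% = growth of vehicle-treated control cultures of the same strain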; conditions: S. cerevisiae mlh1 strain growth inhibition, stronger effect = higher value
Method in brief: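 Steps: expose the defined-mutant yeast strain to compound; expose a parallel culture to vehicle; measure growth; express compound effect as inhibition relative to the vehicle culture.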

[14] = NCI Yeast Anticancer Drug Screen. Data for the sgs1 strain (AID 173);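 further: 0% = growth of vehicle-only control cultures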; conditions: S. cerevisiae sgs1 mutant, stronger effect = higher value
Method in brief: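 Treat defined-mutant yeast with compound; measure growth; calculate inhibition relative to vehicle-treated cells.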

[15] = NCI Yeast Anticancer Drug Screen. Data for the mlh1 rad18 strain (AID 175); conditions: S. cerevisiae mlh1 rad18 strain growth inhibition, stronger effect = higher value
Method in brief: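 Test agents were incubated with a yeast strain of defined genotype (DNA damage repair defect). Inhibition of growth was derived by comparison with vehicle-exposed cultures.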

[16] = NCI Yeast Anticancer Drug Screen. Data for the rad18 strain (AID 177); conditions: S. cerevisiae rad18 mutant growth inhibition, stronger effect = higher value
Method in brief: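 A genetically defined yeast mutant impaired in DNA damage repair was treated with test compounds, then its growth was measured against cultures receiving vehicle alone.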

[17] = at 5.0 µM (retest, dose inferred, filed as 0.5)
[18] = at 50.0 µM (retest, dose inferred, filed as 5.0)

Measured: growth inhibition

CCCCN(CCCC)CCC(O)c1cc2c(Cl)cc(Cl)cc2c2cc(C(F)(F)F)ccc12 (stereo not drawn)
active: [1]; at 11.0 µM 99% | [1]; at 33.0 µM 98% | [1]; at 100.0 µM 96% | [2]; at 11.0 µM 93% | [2]; at 33.0 µM 98% | [2]; at 100.0 µM 96% | [3]; at 11.0 µM 80% | [3]; at 33.0 µM 98% | [3]; at 100.0 µM 93% | [4]; at 11.0 µM 99% | [4]; at 33.0 µM 99% | [4]; at 100.0 µM 97% | [5]; at 11.0 µM 98% | [5]; at 33.0 µM 98% | [5]; [18] 98% | [5]; at 50.0 µM 87.5% | [5]; at 100.0 µM 95% | [6]; at 11.0 µM 98% | [6]; at 33.0 µM 99% | [6]; [18] 98% | [6]; at 50.0 µM 89.7% | [6]; at 100.0 µM 96% | [7]; at 11.0 µM 98% | [7]; at 33.0 µM 99% | [7]; at 100.0 µM 96% | [8]; [18] 97% | [8]; at 50.0 µM 86.5% | [9]; at 11.0 µM 98% | [9]; at 33.0 µM 99% | [9]; at 100.0 µM 95% | [10]; [18] 96% | [10]; at 50.0 µM 85.5% | [11]; at 11.0 µM 97% | [11]; at 33.0 µM 99% | [11]; [18] 96% | [11]; at 50.0 µM 82.7% | [11]; at 100.0 µM 96% | [12]; at 11.0 µM 98% | [12]; at 33.0 µM 96% | [12]; at 100.0 µM 90% | [13]; at 11.0 µM 98% | [13]; at 33.0 µM 99% | [13]; at 100.0 µM 96% | [14]; at 11.0 µM 99% | [14]; at 33.0 µM 99% | [14]; at 100.0 µM 95% | [15]; [18] 97% | [15]; at 50.0 µM 82.8% | [16]; at 11.0 µM 98% | [16]; at 33.0 µM 99% | [16]; at 100.0 µM 94%
inactive: [1]; at 1.2 µM 1% | [1]; at 3.7 µM 11% | [2]; at 1.2 µM -2% | [2]; at 3.7 µM 0% | [3]; at 1.2 µM 8% | [3]; at 3.7 µM 19% | [4]; at 1.2 µM 27% | [4]; at 3.7 µM 30% | [5]; at 1.2 µM 24% | [5]; at 3.7 µM 16% | [5]; [17] 41% | [6]; at 1.2 µM 10% | [6]; at 3.7 µM 8% | [6]; [17] 53% | [7]; at 1.2 µM 23% | [7]; at 3.7 µM 20% | [8]; [17] 56% | [9]; at 1.2 µM 22% | [9]; at 3.7 µM 20% | [10]; [17] 67% | [11]; at 1.2 µM 10% | [11]; at 3.7 µM 3% | [11]; [17] -17% | [12]; at 1.2 µM -46% | [12]; at 3.7 µM 18% | [13]; at 1.2 µM 14% | [13]; at 3.7 µM 23% | [14]; at 1.2 µM 18% | [14]; at 3.7 µM 18% | [15]; [17] 62% | [16]; at 1.2 µM 26% | [16]; at 3.7 µM 29%
